According to PubChem BioAssay AID602340 (Broad Institute, 2012):
The whole screen tested about 330,000 compounds, of which about 2,600 (0.79%) were called active.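 The calls were made as follows: active = mean ATP rescue above about 67%, or every replicate alone reaching that limit (limit read from the data, passing the limit was not always enough); inconclusive = no clear call, values can overlap the other calls; inactive = mean under the limit and some replicate under it.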 The entries come from a sample that favours actives as a whole.

Test: protection of differentiated C2C12 cells from simvastatin – single point, plate reader, primary screen (AID 602340);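 also: myotubes were challenged with 10 µM simvastatin during compound exposure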
Details: C2C12 myotubes + simvastatin, ATP luminescence, 48 h; at 7.49 µM; hits give high values; scaled: DMSO 0, geranylgeraniol control 100

Compound | rescue of ATP level
COc1ccc2nc(N3C(=O)C(O)=C(C(=O)c4ccco4)C3c3ccco3)sc2c1 (stereo not drawn) | 9.9% (inactive)
O=C(C[C@@H]1C=C[C@H](NC(=O)Nc2ccc3c(c2)OCO3)[C@H](CO)O1)NCc1ccccc1 | 2.11% (inactive)
Cc1ccc(C(=O)NNC(=O)CSc2nnc3ccccn23)cc1 | 0.262% (inactive)
COc1cc(=O)[nH]c(=O)n1C(=O)Cc1ccccc1 | 89.8% (active)
COc1ccc(S(=O)(=O)N/N=C\c2ccc(OC)c(COc3ccc(C)cc3[N+](=O)[O-])c2)cc1 | 99.4% (active)
CC(C)NC(=O)N(C)C[C@@H]1Oc2ccc(N(C)C)cc2C(=O)N([C@@H](C)CO)C[C@H]1C | -49% (inactive)
CN(C)C(=O)C[C@@H]1CC[C@H](NC(=O)NC2CCCCC2)[C@@H](CO)O1 | -1.33% (inactive)
CC1(C(=O)NCc2ccc3c(c2)OCO3)CCN1CCc1ccccc1 (stereo not drawn) | 34.5% (inactive)
CCNC(=O)[C@H]1[C@H](CO)[C@H]2Cn3c(ccc(-c4ccc(OC)cc4)c3=O)[C@H]2N1Cc1ccccc1 | -6.11% (inactive)
C[C@H]1CN([C@@H](C)CO)C(=O)c2cccc(NC(=O)Nc3ccc(C(F)(F)F)cc3)c2O[C@H]1CN(C)C(=O)NC1CCCCC1 | -25.5% (inactive)
CO[C@@H]1CN(C)C(=O)c2cc(NC(=O)NC3CCCCC3)ccc2OC[C@H](C)N(CC2CCOCC2)C[C@H]1C | -0.27% (inactive)
CC(=O)c1c(C)n(-c2ccc(N(C)C)cc2)c2ccc(OCC(N)=O)cc12 | 83.1% (active)
CCC1(CC)NC(=O)N(CC(=O)OCC(=O)Nc2ccc(C(F)(F)F)cc2)C1=O | 115% (active)
CS(=O)(=O)N1CCN(c2cccc(Cl)n2)CC1 | 109% (active)
COCC(=O)Nc1ccc2c(c1)C(=O)N(C)[C@@H]1CC[C@H](CC(=O)NCC3CCCCC3)O[C@H]1CO2 | 13.3% (inactive)
CN(C)CCCNC(=O)C[C@H]1C=C[C@@H](NC(=O)Cc2cccnc2)[C@H](CO)O1 | -16.4% (inactive)
C=CCNC(=S)N/N=C/c1ccc(C)s1 | 5.1% (inactive)
COc1cccc(C(O)c2nc(-c3ccc(C)c(C)c3)cs2)c1 (stereo not drawn) | 8.62% (inactive)
CC(C)NC(=O)N1[C@H](CO)[C@@H]2c3ccccc3N(C(=O)c3ccccc3F)C[C@@H]21 | 6.22% (inactive)
C[C@H]1CN([C@@H](C)CO)S(=O)(=O)c2ccc(C#Cc3ccccc3F)cc2O[C@@H]1CN(C)C(=O)c1ccc2c(c1)OCO2 | -14.8% (inactive)
C[C@H]1CN([C@@H](C)CO)S(=O)(=O)c2ccc(Br)cc2O[C@H]1CN(C)C(=O)C1CC1 | 4.28% (inactive)
Cc1cc(NCc2ccco2)n2c(nc3ccccc32)c1C#N | -35.7% (inactive)
COc1ccc(C2CC(=O)Nc3sc(=N)c4c(N)c(C#N)c(N)nc4c32)cc1OC (stereo not drawn) | -2.72% (inactive)
COc1cccc(S(=O)(=O)Nc2ccc3c(c2)C(=O)N(C)C[C@@H](OC)[C@H](C)CN(C(=O)Cc2cccnc2)[C@H](C)CO3)c1 | 7.32% (inactive)
COC(=O)c1sc(N2CCN(Cc3ccccc3)CC2)nc1N | 8.62% (inactive)
CCC(CC)c1nnc(NC(=O)C2CCN(C(=O)c3ccco3)CC2)s1 | -3.16% (inactive)

Compound | rescue of ATP level
CC(C)OCCCNC(=O)CN1C(=O)/C(=C/c2ccccc2F)Oc2ccccc21 | -11.5% (inactive)
O=C(c1ccc2c(c1)C(=O)N(c1ccc(Cl)cc1)C2=O)N1CCN(c2ccccn2)CC1 | 135% (active)
COc1ccc(OC)c(CNC(=O)C2CCCN(c3nc4ccccc4o3)C2)c1 (stereo not drawn) | 102% (active)
CC(=O)C1=C(O)C(=O)N(c2ccc(S(N)(=O)=O)cc2)C1c1ccccc1F (stereo not drawn) | 106% (active)
COc1ccc(C2=NN(C(=O)CSc3nc(=O)n4ccc(C)cc4n3)C(c3ccc(C)cc3)C2)cc1 (stereo not drawn) | 34.4% (inactive)
C[C@H](CO)N1C[C@H](C)[C@H](CN(C)C(=O)c2ccccn2)Oc2ncc(-c3ccccc3F)cc2C1=O | 16.4% (inactive)
CCOc1ccc(Nc2nc(Cc3nnc(SCC(=O)NC4CCCC4)n3C)cs2)cc1 | 33.9% (inactive)
CNC[C@H]1Oc2cc(C#CCOC)ccc2S(=O)(=O)N([C@@H](C)CO)C[C@H]1C | -7.75% (inactive)
O=C(c1cc(-c2cccs2)on1)N1CCCCC1 | 36% (inactive)
CCCN1[C@H](C(=O)N[C@H](C)c2ccccc2)[C@@H](CO)[C@@H]2Cn3c(ccc(-c4cccc(F)c4)c3=O)[C@@H]21 | 25.4% (inactive)
COc1ccc(NS(=O)(=O)c2ccc(NC(=O)C(C)(C(F)(F)F)C(F)(F)F)cc2)nn1 | 113% (active)
C/C(=N\NC(=O)c1nc(C)cc(C)n1)c1ccccc1 | 121% (active)
O=C(CCC1CCCN(C(=O)c2ccc(F)c(F)c2)C1)N1CCN(c2ccccn2)CC1 (stereo not drawn) | -0.349% (inactive)
CCS(=O)(=O)N1[C@H](CO)[C@@H](c2ccc(C#CC(C)C)cc2)[C@@H]1C#N | -1.94% (inactive)
O=C(NN=Cc1ccccc1O)C(=O)NN=Cc1ccccc1O | 1.41% (inactive)
COc1ccc(S(=O)(=O)Nc2cccc3c2O[C@@H](CN(C)C(=O)Nc2ccccc2)[C@@H](C)CN([C@H](C)CO)C3=O)cc1 | -38.3% (inactive)
CC(=N\NC(=O)c1cc(Br)ccc1O)/C(=N/O)C(=O)Nc1ccccc1 | -1.86% (inactive)
N#Cc1ncc(C(F)(F)F)cc1Oc1cccnc1 | -4.63% (inactive)
CCOC(=O)Nc1ccc(NC(=O)OCC)cc1 | -0.0995% (inactive)
O=C(NCC[C@H]1CC[C@H](NS(=O)(=O)c2cccc(F)c2)[C@H](CO)O1)C1CCCCC1 | 0.841% (inactive)
Cc1ccc(O)c(CNc2nc3ccccc3[nH]2)c1 | 2.19% (inactive)
C[C@H](NC(=O)C[C@@H]1CC[C@@H](NC(=O)Cc2ccccn2)[C@@H](CO)O1)c1ccccc1 | 1.25% (inactive)
COc1ccc(C(=O)NC(=S)Nc2ccccc2N2CCN(S(C)(=O)=O)CC2)cc1OC | 103% (active)
CC(=O)c1c(C)n(-c2ccc(C)cc2)c2ccc(O)cc12 | -0.235% (inactive)
COc1ccc(C)cc1NC(=O)NCc1ccccn1 | -3.96% (inactive)
CO[C@@H]1CN(C)C(=O)c2cc(NC(=O)c3cccc(F)c3)ccc2OC[C@H](C)N(C)C[C@@H]1C | 6.21% (inactive)

Compound | rescue of ATP level
CC(C)(C)c1cc(C(=O)NCc2cccnc2)ccn1 | -8.85% (inactive)
CC=Cc1ccc2n(c1=O)C[C@@H]1[C@@H](CO)[C@H](C(=O)N3CCc4ccccc4C3)N(C(=O)C3CCC3)[C@H]21 (mixture of isomers) | 17.5% (inactive)
C/C(=N/NC(=O)c1cc(Cl)ccc1O)C12CC3CC(CC(C3)C1)C2 | 173% (active)
CO[C@@H]1CN(C)C(=O)c2cc(NS(=O)(=O)CC(F)(F)F)ccc2OC[C@@H](C)N(Cc2ccccn2)C[C@H]1C | -12.7% (inactive)
COc1ccc(NCCc2ccccn2)cc1 | -1.75% (inactive)
Cc1ccc2nc(Nc3ccccc3O)nc(-c3ccccc3)c2c1 | 134% (active)
Cc1ccc(C2=NN(C(=O)CSc3nc(N)cc(N)n3)C(c3ccco3)C2)cc1 (stereo not drawn) | 159% (active)
C[C@@H]1CN([C@H](C)CO)S(=O)(=O)c2ccc(C#CCC3CCCC3)cc2O[C@H]1CN(C)Cc1ccc(C(=O)O)cc1 | 3.68% (inactive)
C=CCNC(=S)N/N=C/c1ccc(OCc2ccccc2)cc1 | 106% (active)
O=C(Nc1ccccc1-c1ccccc1)c1ccccc1[N+](=O)[O-] | 9.09% (inactive)
Cc1cccc(-c2ccc([C@@H]3[C@H](CO)N4CCCCN(C(=O)c5ccc6c(c5)OCO6)C[C@@H]34)cc2)c1 | -11.7% (inactive)
Cc1noc(C)c1NC(=O)Nc1ccc2c(c1)CC(=O)N([C@@H](C)CO)C[C@H](C)[C@@H](CN(C)C(=O)Nc1ccc3c(c1)OCO3)O2 | -8.55% (inactive)
CO[C@@H]1CN(C)C(=O)c2ccc(NS(=O)(=O)c3cccc(Cl)c3)cc2OC[C@H](C)NC[C@H]1C | 0.734% (inactive)
COCC#Cc1ccc2c(c1)O[C@H](CN(C)Cc1ccc3c(c1)OCO3)[C@H](C)CN([C@H](C)CO)S2(=O)=O | 15.6% (inactive)
COc1ccc2[nH]c(=O)c(CN(CC3CCCO3)C(=O)Nc3ccccc3)cc2c1 (stereo not drawn) | -11.6% (inactive)
CNC(=O)C[C@H]1CC[C@@H]2[C@H](COc3ccc(NC(=O)C(C)C)cc3C(=O)N2C)O1 | 5.79% (inactive)
O=C(N[C@H]1C=C[C@@H](CC(=O)N2CCCCC2)O[C@@H]1CO)c1ccc2c(c1)OCO2 | -0.462% (inactive)
CCC(=O)N(C)C[C@@H]1Oc2cc(C#Cc3cccnc3)ccc2S(=O)(=O)N([C@H](C)CO)C[C@@H]1C | 29.4% (inactive)
COc1ccc(-c2ccc3n(c2=O)C[C@@H]2[C@@H](CO)[C@H](C(=O)Nc4ccccc4)[C@H]3N2C)cc1 | -0.124% (inactive)
CC=Cc1ccc2n(c1=O)C[C@H]1[C@H](CO)[C@@H](C(=O)NC3CCCC3)N(Cc3cccnc3)[C@@H]21 (mixture of isomers) | -41.8% (inactive)
CCS(=O)(=O)Nc1ccc2c(c1)C(=O)N(C)[C@@H]1CC[C@@H](CC(=O)N3CCCCC3)O[C@H]1CO2 | -21.4% (inactive)
COc1ccc(CN2C3CCCC2CC(NC(=O)c2cccc(F)c2)C3)cc1 (stereo not drawn) | 9.21% (inactive)
COc1ccc(C(O)c2nc(-c3ccc4c(c3)OCO4)cs2)cc1 (stereo not drawn) | 87.4% (active)
O=C(C[C@@H]1C[C@H]2c3cc(NC(=O)Nc4ccccc4)ccc3O[C@H]2[C@@H](CO)O1)NC1CCCCC1 | 4.79% (inactive)
O=C(Nc1ccccc1F)N[C@@H]1CC[C@H](CCNC(=O)C2CC2)O[C@@H]1CO | 3.31% (inactive)
COc1cc(C2C(C(=O)c3sc(C)nc3C)=C(O)C(=O)N2CCN(C)C)cc(OC)c1OC (stereo not drawn) | 116% (active)
